For assay [1], the system named is PRMT1 (protein arginine N-methyltransferase 1). The assay is described as follows: PRMT1 binders on small-molecule microarrays, primary screen, biochemical, small-molecule microarray, 635 nm fluorescence (AID 1088).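 Note: binding of Prmt1 protein to compounds spotted on small-molecule microarray slides.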 Particulars: small-molecule microarray binding, higher = more signal.
Assay [2] in a line: yeast growth modulation, basal conditions, primary screen, YJM789 clinical isolate, OD600, 24 h (AID 1089).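 Note: growth of clinical yeast isolate S. cerevisiae YJM 789 seeded 1000 cells per well; test concentration not given here.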 Particulars: S. cerevisiae YJM789 growth, higher = more signal, called active from +8 up or from −8 down.
Assay [3] in a line: fission yeast growth modulation, primary screen, strain 972, OD600, 24 h, no modulator (AID 1090).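 Note: basal condition with compound alone and no growth modifier present; test concentration not given here.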 Particulars: S. pombe 972 growth, higher = more signal, called active from +8 up or from −8 down.
A short description of assay [4]: S. cerevisiae growth modulation with rapamycin, primary screen, strain BY4716, OD600, 96 h (AID 1091). Note: test concentration not given here. Particulars: higher = more signal, called active from +8 up or from −8 down.
For assay [5], the target named is Torsin-1A-interacting protein 2 (Homo sapiens) (UniProt Q8NFQ8). The assay can be described thus: LULL1 binders on small-molecule microarray, primary screen, cell lysate, human LULL1 lysate, 635/667 nm fluorescence (AID 1092).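 Note: probe is lysate of COS7 cells overexpressing human LULL1; score merges per-feature 667 nm fluorescence with signal-to-noise.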 Particulars: hLULL1 lysate binding, 635 nm fluorescence, higher = more signal.
Torsin-1A-interacting protein 2 (Homo sapiens), sequence (Q8NFQ8 whole entry, looked up): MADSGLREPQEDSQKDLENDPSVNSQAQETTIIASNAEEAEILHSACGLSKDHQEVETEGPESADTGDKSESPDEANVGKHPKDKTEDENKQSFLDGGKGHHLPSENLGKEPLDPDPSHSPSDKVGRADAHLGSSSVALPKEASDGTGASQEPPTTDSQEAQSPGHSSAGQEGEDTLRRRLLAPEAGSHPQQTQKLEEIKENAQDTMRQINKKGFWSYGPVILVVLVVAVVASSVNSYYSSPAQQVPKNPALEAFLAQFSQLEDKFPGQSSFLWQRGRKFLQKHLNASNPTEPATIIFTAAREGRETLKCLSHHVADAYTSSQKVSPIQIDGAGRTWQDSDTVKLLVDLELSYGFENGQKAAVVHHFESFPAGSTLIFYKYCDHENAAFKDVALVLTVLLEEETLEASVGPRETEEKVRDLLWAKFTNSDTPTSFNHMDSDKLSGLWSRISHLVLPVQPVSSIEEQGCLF
A short description of assay [6]: E. coli growth modulation, two-sided OD650, primary screen, E. coli filamentation project, strain DRC41, 24 h (AID 1093).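 Note: MC1000 strain lacking acrAB efflux and sulA so SOS filamentation is blocked; test concentration not given here.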 As to conditions: OD650, 24 h, higher = more signal, called active from +8 up or from −8 down.
Assay [7] can be described thus: small-molecule microarray binders of probe aLefty2, primary screen, biochemical, biotinylated probe, 635/667 nm fluorescence (AID 1094).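 Note: score merges spot fluorescence near 667 nm with spot signal-to-noise ratio.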 Particulars: higher = more signal.
In assay [8] the test system is Noggin (protein binding on small-molecule microarray). The assay can be described thus: Noggin binders on small-molecule microarray, primary screen, biochemical, 635/667 nm fluorescence (AID 1095).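 Note: score merges 667 nm feature fluorescence with signal to noise over triplicate slides.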 Particulars: 635 nm fluorescence, higher = more signal.
The target in assay [9] is Neurogenic locus notch homolog protein 3 (Homo sapiens) (UniProt Q9UM47). The assay can be described thus: NOTCH3 binders on small-molecule microarray, primary screen, biochemical, 635/667 nm fluorescence (AID 1096). As to conditions: NOTCH3 binding, 635 nm fluorescence, higher = more signal.
Neurogenic locus notch homolog protein 3 (Homo sapiens), sequence (Q9UM47 whole entry, looked up): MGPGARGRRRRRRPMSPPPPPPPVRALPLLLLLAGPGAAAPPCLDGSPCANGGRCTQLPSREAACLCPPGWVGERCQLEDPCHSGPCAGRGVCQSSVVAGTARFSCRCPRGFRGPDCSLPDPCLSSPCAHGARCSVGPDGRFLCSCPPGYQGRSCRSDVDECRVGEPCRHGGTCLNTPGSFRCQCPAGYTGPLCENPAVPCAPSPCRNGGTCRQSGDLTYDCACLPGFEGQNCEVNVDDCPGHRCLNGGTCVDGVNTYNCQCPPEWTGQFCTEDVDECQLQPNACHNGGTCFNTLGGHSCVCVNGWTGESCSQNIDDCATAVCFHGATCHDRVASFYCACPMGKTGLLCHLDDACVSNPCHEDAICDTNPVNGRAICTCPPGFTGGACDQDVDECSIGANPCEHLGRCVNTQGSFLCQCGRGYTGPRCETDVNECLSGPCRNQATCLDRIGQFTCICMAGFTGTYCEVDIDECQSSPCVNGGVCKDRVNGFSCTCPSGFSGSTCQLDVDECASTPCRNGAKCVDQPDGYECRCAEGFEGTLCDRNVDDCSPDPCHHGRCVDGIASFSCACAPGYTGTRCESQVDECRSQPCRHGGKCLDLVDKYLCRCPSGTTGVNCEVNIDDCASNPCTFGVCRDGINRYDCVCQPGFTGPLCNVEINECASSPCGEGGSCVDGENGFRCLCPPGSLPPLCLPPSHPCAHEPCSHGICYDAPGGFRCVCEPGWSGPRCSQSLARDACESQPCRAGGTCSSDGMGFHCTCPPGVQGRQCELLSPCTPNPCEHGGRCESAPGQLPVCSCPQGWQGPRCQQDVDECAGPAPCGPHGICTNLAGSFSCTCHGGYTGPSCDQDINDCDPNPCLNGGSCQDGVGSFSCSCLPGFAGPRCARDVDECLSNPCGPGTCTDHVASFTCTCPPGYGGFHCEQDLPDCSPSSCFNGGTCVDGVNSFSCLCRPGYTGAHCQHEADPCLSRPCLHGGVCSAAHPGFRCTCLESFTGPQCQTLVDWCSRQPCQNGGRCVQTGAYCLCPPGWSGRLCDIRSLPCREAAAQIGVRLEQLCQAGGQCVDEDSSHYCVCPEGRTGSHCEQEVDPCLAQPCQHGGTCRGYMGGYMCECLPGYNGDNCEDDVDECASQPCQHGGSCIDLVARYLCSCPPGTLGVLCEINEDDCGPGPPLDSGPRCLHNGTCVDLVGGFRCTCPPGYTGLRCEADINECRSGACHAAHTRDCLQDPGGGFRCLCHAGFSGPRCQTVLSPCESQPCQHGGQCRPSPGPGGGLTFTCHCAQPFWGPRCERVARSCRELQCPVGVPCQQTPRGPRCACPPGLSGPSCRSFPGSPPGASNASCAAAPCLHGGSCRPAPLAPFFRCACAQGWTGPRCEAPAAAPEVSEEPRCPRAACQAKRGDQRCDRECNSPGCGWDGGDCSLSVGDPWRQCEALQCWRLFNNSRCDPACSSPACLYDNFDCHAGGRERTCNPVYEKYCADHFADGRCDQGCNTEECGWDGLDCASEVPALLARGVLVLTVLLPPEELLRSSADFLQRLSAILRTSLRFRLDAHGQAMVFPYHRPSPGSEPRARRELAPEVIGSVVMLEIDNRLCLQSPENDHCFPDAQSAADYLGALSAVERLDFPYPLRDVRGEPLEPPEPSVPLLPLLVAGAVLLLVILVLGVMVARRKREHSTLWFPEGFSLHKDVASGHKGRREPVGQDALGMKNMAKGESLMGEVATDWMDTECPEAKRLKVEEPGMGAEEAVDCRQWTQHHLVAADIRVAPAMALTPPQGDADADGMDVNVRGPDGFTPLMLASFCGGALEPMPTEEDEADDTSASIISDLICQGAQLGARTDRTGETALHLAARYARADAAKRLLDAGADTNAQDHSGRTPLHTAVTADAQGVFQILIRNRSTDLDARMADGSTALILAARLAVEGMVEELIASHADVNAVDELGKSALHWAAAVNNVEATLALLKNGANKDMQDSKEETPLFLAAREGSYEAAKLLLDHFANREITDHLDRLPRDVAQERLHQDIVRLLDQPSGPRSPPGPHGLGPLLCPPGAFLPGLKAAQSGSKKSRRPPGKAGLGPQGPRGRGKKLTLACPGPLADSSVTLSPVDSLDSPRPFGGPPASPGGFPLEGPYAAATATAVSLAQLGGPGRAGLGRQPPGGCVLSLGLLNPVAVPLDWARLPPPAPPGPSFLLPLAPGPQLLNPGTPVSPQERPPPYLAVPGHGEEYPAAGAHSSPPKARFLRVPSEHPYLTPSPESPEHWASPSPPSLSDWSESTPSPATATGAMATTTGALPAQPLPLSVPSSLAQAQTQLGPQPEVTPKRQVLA
Assay [10] is described as follows: small-molecule microarray binders of probe aEGFR, primary screen, biochemical, biotinylated probe, 635/667 nm fluorescence (AID 1097).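 Note: probe is a biotinylated anti-EGFR antibody binding compounds printed on slides; score combines fluorescence near 667 nm and signal to noise of each spot.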 As to conditions: higher = more signal.
The test system of assay [11] is Plasmodium falciparum Sir2 (PF13_0152, Sir2A). The assay can be described thus: pfSir2 binders on small-molecule microarrays, primary screen, biochemical, small-molecule microarray, 635 nm fluorescence (AID 1098).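 Note: score merges spot fluorescence intensity with its signal-to-noise ratio.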 As to conditions: small-molecule microarray binding, fluorescence 635 nm; higher = more signal.
The nature of assay [12]: small-molecule microarray binders of probe aDKK1, primary screen, biochemical, biotinylated probe, 635/667 nm fluorescence (AID 1099).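 Note: score merges 667nm spot fluorescence with signal to noise across triplicate slides; reference of the scale not given here.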 Particulars: higher = more signal.
The nature of assay [13]: small-molecule microarray binders of probe aCHRDL2, primary screen, biochemical, biotinylated probe, 635/667 nm fluorescence (AID 1100). Particulars: higher = more signal.
Assay [14] in a line: splicing luciferase reporter signal modulators, primary screen, spliceosome inhibition project, cell-based, HEK293, splice +/- reporter (AID 1101).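 Note: HEK293 cells carrying a splicing-competent luciferase reporter gene; test concentration not given here.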 As to conditions: luminescence, 24 h, higher = more signal, called active from +8 up or from −8 down.
Assay [15] addresses Fibroblast growth factor 10 (Homo sapiens) (UniProt O15520). The assay is described as follows: FGF10 binders on small-molecule microarrays, primary screen, biochemical, small-molecule microarray, 635 nm fluorescence (AID 1102). As to conditions: FGF10 binding, fluorescence 635 nm, higher = more signal.
Assay [16] has as its system glycogen synthase kinase-3 (GSK3A per assay name; protocol says GSK3B). The assay can be described thus: GSK3 binders on small-molecule microarrays, primary screen, biochemical, small-molecule microarray, 635 nm fluorescence, GSK3A (AID 1103). Note: the record names both GSK3A and GSK3B. Particulars: small-molecule microarray binding, fluorescence 635 nm; higher = more signal.
Assay [17] addresses Epidermal growth factor receptor (Homo sapiens) (UniProt P00533). The assay can be described thus: EGFR binders on small-molecule microarrays, primary screen, biochemical, small-molecule microarray, 635 nm fluorescence (AID 1104).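 Note: score merges 667 nm emission intensity with spot signal to noise over triplicate slides.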 As to conditions: EGFR binding, higher = more signal.
Assay [18] addresses Follistatin-related protein 3 (Homo sapiens) (UniProt O95633). The assay is described as follows: FSTL3 binders on small-molecule microarrays, primary screen, biochemical, small-molecule microarray, 635 nm fluorescence (AID 1105).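 Note: score merges emission near 667 nm and signal to noise per printed spot across three slides.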 Particulars: FSTL3 binding, higher = more signal.
Assay [19] has as its target Dickkopf-related protein 1 (Homo sapiens) (UniProt O94907). The assay can be described thus: DKK1 binders on small-molecule microarrays, primary screen, biochemical, small-molecule microarray, 635 nm fluorescence scan (AID 1106).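 Note: score merges emission near 667 nm with signal to noise over three replicate slides.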 As to conditions: DKK1 binding, higher = more signal.
Assay [20] deals with Inhibin beta A chain (activin A). The assay is described as follows: INHBA (activin A) binders on microarrays, primary screen, biochemical, small-molecule microarray, 635 nm fluorescence scan (AID 1107).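 Note: mouse activin A protein probed at 4.33 µg/mL on printed slides; score merges bound-protein fluorescence near 667 nm with spot signal-to-noise.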 Particulars: small-molecule microarray binding, higher = more signal.

Each structure is given as a SMILES string. The source made the active and inactive calls.

Epidermal growth factor receptor (Homo sapiens), sequence (P00533 whole entry, looked up): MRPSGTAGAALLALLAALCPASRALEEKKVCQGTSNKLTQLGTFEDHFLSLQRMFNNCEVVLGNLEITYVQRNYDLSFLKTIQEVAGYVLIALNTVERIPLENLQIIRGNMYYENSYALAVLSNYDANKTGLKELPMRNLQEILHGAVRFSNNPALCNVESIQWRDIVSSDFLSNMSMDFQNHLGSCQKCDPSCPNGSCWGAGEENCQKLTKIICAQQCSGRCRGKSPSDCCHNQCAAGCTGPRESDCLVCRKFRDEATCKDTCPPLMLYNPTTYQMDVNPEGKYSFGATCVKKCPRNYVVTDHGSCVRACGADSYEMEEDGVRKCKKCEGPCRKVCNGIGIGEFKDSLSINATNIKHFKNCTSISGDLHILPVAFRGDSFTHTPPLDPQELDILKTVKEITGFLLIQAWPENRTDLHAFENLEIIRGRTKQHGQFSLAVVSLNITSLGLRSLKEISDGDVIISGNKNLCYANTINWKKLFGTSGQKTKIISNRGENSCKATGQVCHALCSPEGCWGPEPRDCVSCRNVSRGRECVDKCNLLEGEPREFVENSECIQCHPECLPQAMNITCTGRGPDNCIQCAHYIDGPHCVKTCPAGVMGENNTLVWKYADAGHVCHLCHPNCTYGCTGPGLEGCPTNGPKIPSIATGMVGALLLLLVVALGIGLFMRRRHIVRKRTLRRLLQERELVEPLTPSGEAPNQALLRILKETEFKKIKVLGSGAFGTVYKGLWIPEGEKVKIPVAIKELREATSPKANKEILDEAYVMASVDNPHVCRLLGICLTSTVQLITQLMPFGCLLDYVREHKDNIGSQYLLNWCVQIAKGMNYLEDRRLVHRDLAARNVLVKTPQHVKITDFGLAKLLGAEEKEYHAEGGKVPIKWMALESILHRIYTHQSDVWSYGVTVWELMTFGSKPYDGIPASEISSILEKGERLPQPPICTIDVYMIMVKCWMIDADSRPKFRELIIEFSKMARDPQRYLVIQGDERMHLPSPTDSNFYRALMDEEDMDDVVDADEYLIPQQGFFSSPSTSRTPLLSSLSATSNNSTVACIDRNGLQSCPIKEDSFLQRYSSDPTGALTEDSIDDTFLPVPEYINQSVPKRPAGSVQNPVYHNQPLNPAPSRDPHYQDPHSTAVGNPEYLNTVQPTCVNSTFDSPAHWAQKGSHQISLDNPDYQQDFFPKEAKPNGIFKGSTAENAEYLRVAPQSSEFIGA
Dickkopf-related protein 1 (Homo sapiens), sequence (O94907 whole entry, looked up): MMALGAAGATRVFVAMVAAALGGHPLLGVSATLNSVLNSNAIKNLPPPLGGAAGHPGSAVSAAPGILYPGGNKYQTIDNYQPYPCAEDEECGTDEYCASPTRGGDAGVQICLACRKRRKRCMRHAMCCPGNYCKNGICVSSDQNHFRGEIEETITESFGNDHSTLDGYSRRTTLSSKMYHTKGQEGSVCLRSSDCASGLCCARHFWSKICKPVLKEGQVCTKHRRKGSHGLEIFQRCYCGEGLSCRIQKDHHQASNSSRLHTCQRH
Fibroblast growth factor 10 (Homo sapiens), sequence (O15520 whole entry, looked up): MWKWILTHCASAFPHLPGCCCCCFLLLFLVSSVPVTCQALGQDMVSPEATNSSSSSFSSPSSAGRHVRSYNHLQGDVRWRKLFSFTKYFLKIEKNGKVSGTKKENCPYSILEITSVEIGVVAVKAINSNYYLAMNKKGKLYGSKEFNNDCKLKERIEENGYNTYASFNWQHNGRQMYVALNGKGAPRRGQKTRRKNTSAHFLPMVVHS
Follistatin-related protein 3 (Homo sapiens), sequence (O95633 whole entry, looked up): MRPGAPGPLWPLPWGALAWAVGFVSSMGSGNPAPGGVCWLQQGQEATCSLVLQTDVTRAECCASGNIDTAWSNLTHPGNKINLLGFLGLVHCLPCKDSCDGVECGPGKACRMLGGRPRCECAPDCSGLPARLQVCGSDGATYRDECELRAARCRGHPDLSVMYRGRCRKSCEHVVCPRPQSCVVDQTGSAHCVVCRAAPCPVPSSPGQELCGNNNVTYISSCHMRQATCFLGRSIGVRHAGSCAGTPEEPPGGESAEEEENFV

In the case of `CC1CC/C=C\[C@H]2OC34C=CCN(CCN5CCOCC5)C(=O)[C@H]3N(CCCCCO)C(=O)[C@@H]4C2C(=O)O1` (stereo not given in full), the composite z-score is -0.632 in assay [1]; -1.13 in assay [5]; -0.339 in [7]; -1.02 in assay [8]; -1.17 in assay [9]; -0.158 in assay [10]. In addition, the composite z-score in assay [11] was -0.31; in assay [12] it was -0.605; in assay [13], -0.824; in assay [15], -0.352; in assay [16], -0.444; in assay [17], -0.559. Besides, the composite z-score in assay [18] was -0.507; in [19], -0.0732; in [20] it was 1.01. The z-score in assay [2] was -0.631 (inactive); in assay [3], -0.726 (inactive); in [4], -0.206 (inactive); in assay [6], -0.497 (inactive); in assay [14], -0.282 (inactive).
Consider `COc1ccc([Si](C)(C)[C@H]2[C@H](CCO)O[C@@]3(C(=O)N(Cc4cccc(N5C(=O)c6cccc7cccc5c67)c4)c4ccccc43)[C@@H]2C)cc1`, for which the composite z-score is 1.16 in [1]; 2.1 in assay [5]; -0.205 in assay [7]; 0.492 in [8]; 0.344 in [9]; -0.225 in [10]. Moreover, the composite z-score in assay [11] is 1.25; in assay [12], -0.207; in assay [13], 0.442; in assay [15], 0.668; in assay [16], 0.149; in assay [17], -0.437. Besides, the composite z-score is 0.277 in [18], -0.701 in assay [19] and -0.345 in [20]. Also, the z-score in assay [2] is 2.05 (inactive); in [3], 1.23 (inactive); in assay [4], 36.9 (active); in assay [6], 0.879 (inactive); in [14], -1.27 (inactive).
`C=CC[C@]1(C(=O)O)N=C(c2ccc(OCCCO)cc2)O[C@H]1c1ccccc1CN=[N+]=[N-]`: the composite z-score in assay [1] was -0.697; in assay [5], 1.55; in assay [7], -0.135; in assay [8] it was -0.383; in assay [9] it was -0.522; in assay [10], -0.0239. Moreover, the composite z-score was 1.74 in [11]; 0.177 in [12]; 0.559 in assay [13]; -0.222 in [15]; -0.341 in assay [16]; -0.0348 in assay [17]. For the same molecule, the composite z-score is 0.0521 in assay [18], -0.128 in [19] and 1.35 in [20]. In addition, the z-score is 0.442 (inactive) in assay [2]; 0.263 (inactive) in assay [3]; 0.602 (inactive) in assay [4]; 0.143 (inactive) in assay [6]; -0.611 (inactive) in assay [14].
Turning to `CC(C)NC(=O)[C@@H]1c2ccccc2C(=O)N(C2CCCCC2)[C@H]1c1ccc(CO)cc1`, the composite z-score in [1] was 0.4; in assay [5], 1.48; in assay [7], 0.25; in assay [8] it was -0.123; in assay [9], 0.108; in assay [10], 0.262. The composite z-score worked out at 0.576 in assay [11]; 0.678 in assay [12]; 0.919 in [13]; 0.902 in assay [15]; 0.889 in [16]; 0.101 in [17]. The composite z-score in assay [18] is 0.28; in assay [19], -0.161; in assay [20] it was 0.445. The z-score is -0.455 (inactive) in assay [2]; 0.0765 (inactive) in assay [3]; 0.13 (inactive) in assay [4]; 0.0495 (inactive) in assay [6]; 0.0672 (inactive) in assay [14].
As to `O=C(NCc1ccccc1)[C@@H]1c2ccccc2C(=O)N(C2CCCCC2)[C@H]1c1ccc(CO)cc1`, the composite z-score is 1.47 in assay [1]; 2.53 in [5]; -0.322 in assay [7]; 1.41 in assay [8]; 1.03 in assay [9]; -0.352 in [10]. The composite z-score in [11] is 0.88; in assay [12], -0.709; in assay [13] it was 0.0028; in assay [15] it was 0.686; in assay [16], 0.0662; in assay [17], -0.241. Besides, the composite z-score in assay [18] is 0.707; in assay [19], -0.327; in assay [20], -0.224. Besides, the z-score in assay [2] was -0.406 (inactive); in [3] it was -0.577 (inactive); in assay [4], 0.39 (inactive); in assay [6], -0.175 (inactive); in assay [14] it was 0.365 (inactive).
